# In the library only some 2.6% were active in any assay of this set; here they are far more common.
# Cruzain inh Det: cruzain (T. cruzi) inhibition with detergent. P25779. purified cruzain, Z-FR-AMC fluorescence, 0.01% Triton. Potency, µM, hits mostly inhibitors. 0.43% of 200,000 active. AID 1478; note: nearly all actives have a fitted effect of over 40% in size
# Target sequence (P25779 123-467 limits assumed): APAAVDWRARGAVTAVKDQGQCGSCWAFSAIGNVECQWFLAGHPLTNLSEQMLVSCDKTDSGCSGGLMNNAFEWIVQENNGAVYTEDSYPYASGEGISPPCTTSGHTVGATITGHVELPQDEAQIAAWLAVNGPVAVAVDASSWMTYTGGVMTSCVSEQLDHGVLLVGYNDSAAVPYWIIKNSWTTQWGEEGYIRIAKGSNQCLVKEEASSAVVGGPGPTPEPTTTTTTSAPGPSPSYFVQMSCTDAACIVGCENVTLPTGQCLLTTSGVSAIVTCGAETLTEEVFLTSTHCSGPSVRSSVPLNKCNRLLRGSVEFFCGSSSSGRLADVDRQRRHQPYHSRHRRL
#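 15 min RT preincubation of 1.5 nM cruzain with compound, then 2 uM Z-FR-AMC added; kinetic AMC fluorescence, 60 s delta. Triton X-100 0.01%, pH 5.5.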
# Cruzain inh noDet: blocks cruzain activity in detergent-free assay | 2.3% of 200,000 active | purified cruzain, Z-FR-AMC fluorescence, no detergent | Potency, µM, usual class: inhibitors | P25779; note: nearly all actives have a fitted effect of over 40% in size
#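 Purified cruzain at 1.5 nM, pre-incubated 15 min with compound at room temperature in 100 mM sodium acetate pH 5.5, 5 mM DTT, 0.00005% Triton X-100. Reaction started with 2 uM Z-FR-AMC; AMC fluorescence increase over 60 s gives rate.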
# Numbers stand for hits; - = inactive; ? = inconclusive. Calls come from the whole dose curve; as a rule, active = well fitted curve in the direction sought with a large enough effect; inconclusive = small, poorly fitted or top-dose-only effect, or another doubt; inactive = no such curve, though single readings can be large; an effect the other way counts as inactive or inconclusive.
SMILES,Cruzain inh Det,Cruzain inh noDet
Clc1ccc(CCNc2nc3ccccc3n3nnnc23)cc1,-,25µM
O=C(COC(=O)CNC(=O)c1ccccc1F)NCCC1=CCCCC1,14µM,10µM
O=C(CN1CCN(c2ccccc2)CC1)Nc1nnc(-c2ccccc2)s1,-,-
CCOC(=O)CN1C(=O)N(c2ccc(C)c(C)c2)S(=O)(=O)c2ccccc21,-,-
CS(=O)(=O)Nc1cccc(-c2cc(NCc3ccccc3)ncn2)c1,-,-
COc1ccccc1/C=C\C=N\n1c(C2CCCCC2)n[nH]c1=S,-,6.31µM
CCc1ccc(C2=C/C(=C/c3cccnc3)C(=O)O2)cc1,-,-
COc1cc(NC(=S)NC(=O)c2cc(C)cc(C)c2)ccc1NC(=O)c1cccs1,-,16µM
CC(=O)Nc1ccc(NC(=O)C2CCN(S(=O)(=O)c3ccc4c(c3)CCCC(=O)N4)CC2)cc1,-,-
O=C(Nc1nc(-c2ccc(Cl)s2)cs1)c1ccccc1,-,-
O=C(Nc1nc(=O)c2ccccc2s1)c1ccc(Cl)cc1,-,10µM
COc1ccc(NC(=O)COc2ccc(N(C)S(=O)(=O)c3ccc(C)cc3)cc2)cc1,-,-
O=C(Nc1ccc(Br)cc1)C1CCCN1S(=O)(=O)c1ccc(F)cc1 (stereo unspecified),-,-
Cc1cc(NC(=O)CC2CCCC2)n(-c2nc3ccccc3[nH]2)n1,-,-
COC(=O)c1cc2oc3ccccc3c2n1CC(=O)Nc1ccc(Cl)cc1F,-,-
Cc1ccccc1C(=O)NNC(=O)c1ccc(F)cc1,-,-
Cc1ccsc1/C=C1/SC(N2CCOCC2)=NC1=O,-,-
COc1ccc2[nH]c3c(NCCN(C(C)C)C(C)C)ncnc3c2c1,?,13µM
COC(=O)c1c(NC(=O)COC(=O)CCS(=O)(=O)c2ccc(C)cc2)sc(C)c1C,-,-
COc1cc(Cl)c(S(=O)(=O)N2CCN(c3c(C)cccc3C)CC2)cc1Cl,-,20µM
CCc1ccc(NC(=O)c2ccc3oc(=O)n(Cc4ccccc4)c3c2)cc1,-,-
Cc1ccc(CN2C(=O)C3(c4ccccc42)N(c2cccc(F)c2)C(=O)CS3(=O)=O)cc1 (stereo unspecified),-,1.6µM
CCN(CC)CCSc1nnc2c3cc(F)ccc3n(CC)c2n1,25µM,25µM
C[N+](C)(C)CCCSc1nc2ccccc2[nH]1,-,-
O=C(/C=C\NCC(=O)c1ccccc1)c1ccc2ccccc2c1,-,31.6µM
SMILES,Cruzain inh Det,Cruzain inh noDet
N=C1/C(=C\c2ccc(-c3cc(Cl)cc(Cl)c3)o2)C(=O)N=C2SC=C(c3ccccc3)N12,-,2.51µM
CCOc1ccc(N(CC)S(=O)(=O)N2CCCC(C(=O)Nc3ccc(NC(C)=O)cc3)C2)cc1 (stereo unspecified),-,?
CCc1ccc(NC(=O)Nc2cn(C)c(=O)c3ccccc23)cc1,-,?
COc1ccc(Nc2nc(-c3cccs3)cs2)cc1,-,16µM
COc1ccc(N2CCN(C(=O)C3CCN(S(=O)(=O)c4cnc[nH]4)CC3)CC2)cc1,-,-
O=c1cc(/N=C/c2coc3c(ccc4ccccc43)c2=O)[nH]c(=S)[nH]1,-,7.9µM
CCOC(=O)c1c(C)[nH]c(C(=O)COC(=O)CNC(=O)C2CCCCC2)c1C,?,7.9µM
COc1cc(-c2nnn(CC(=O)Nc3ccc(OC(F)(F)F)cc3)n2)cc(OC)c1OC,-,?
Cc1ccc(NC(=O)Cc2ccc(-n3c(C)nc4cccnc43)cc2)c(Cl)c1,8.9µM,-
COc1ccc2c(=O)c3c(=O)n(Cc4ccco4)c(-c4ccc(C)cc4)nc3oc2c1,-,-
Cc1ccc(C)c2sc(NC(=O)c3ccc(S(=O)(=O)N4CCC(C)CC4)cc3)nc12,-,?
Cc1ccc(Cn2ccn(Cc3ccccc3C)c(=O)c2=O)cc1,-,-
Oc1c(Cl)c(Cl)cc(Cl)c1Cl,-,-
CC1=CC2=NC(=O)/C(=C\c3cccn3CCOc3ccc(C)c(C)c3)C(=N)N2O1,-,-
CS(=O)(=O)C1=NSC2=NC(=O)/C(=C\c3ccc(-c4ccccc4)o3)C(=N)N21,-,-
Cc1cc(C)nc(Nc2ccc(N3CCOCC3)cc2)n1,-,?
Cc1ccc(CNc2ncnc3onc(C)c23)cc1,-,-
O=C(CNC(=O)c1cccc(F)c1)OCC(=O)N1CCCc2ccccc21,11µM,10µM
O=C(Nc1nnc(COc2ccc(Cl)cc2)s1)c1cccs1,-,25.1µM
CCN(CC)S(=O)(=O)c1ccc2c(c1)c(=O)c(C(=O)NCc1ccccc1)cn2C,-,-
CC1=C(C(N)=O)C(c2cccc(C)c2)n2nc(-c3cccc(C)c3)nc2N1 (stereo unspecified),-,-
NC(=O)c1cc(S(=O)(=O)NCC2CCC(C(=O)Nc3cccc(Cl)c3)CC2)cs1 (stereo unspecified),-,-
Cc1ccc(-c2nnc(SCC(=O)NC3CCCC3)nc2-c2ccc(C)cc2)cc1,?,12.6µM
COC(=O)NC(=S)Nc1ccc(Oc2ccc(Cl)cc2Cl)c(Cl)c1,-,25µM
COc1ccc(-c2[nH]c3ccccc3c2SCCNC(=O)c2cc(OC)c(OC)c(OC)c2)cc1,-,?
SMILES,Cruzain inh Det,Cruzain inh noDet
Cc1ccc(Sc2ccc(N3CCCC(C(=O)Nc4ccc(F)cc4)C3)nn2)cc1 (stereo unspecified),-,-
Cc1ccc(-n2c(C)cc(/C=C3/C(=N)N4C(c5ccccc5)=CSC4=NC3=O)c2C)cc1,-,6.31µM
CCN(CC)S(=O)(=O)c1ccc(Cl)c(NC(=O)c2cc(Cl)ccc2Cl)c1,-,-
CCCCCCNC(=O)C(C#N)c1nc2ccccc2nc1N1CCCC1 (stereo unspecified),-,-
O=C(NC(=S)Nc1ccccc1N1CCCCC1)c1ccc(-c2cccc([N+](=O)[O-])c2)o1,-,5µM
COc1ccc(CNC(=O)C(C)n2nc(C)c3sc4ccccc4c3c2=O)cc1OC (stereo unspecified),-,-
COc1ccc(C(=O)N(Cc2ccco2)Cc2ccco2)cc1,-,-
Cc1ccc(C)c(NC(=O)C(Sc2ncnc3ccccc23)c2ccccc2)c1 (stereo unspecified),-,-
O=C(CSc1n[nH]c(-c2ccc(F)cc2)n1)NCc1ccccc1Cl,-,-
O=C(O)c1ccc(N2CCCCC2)cc1,-,-
COc1ccccc1CNC(=O)CCCc1nnc2n(CC(C)C)c(=O)c3sccc3n12,-,-
CC1CCN(S(=O)(=O)c2ccc3c(c2)N(CC(=O)N(C)Cc2ccccc2)C(=O)CO3)CC1,-,?
O=C(OCC(=O)N1CCc2ccccc21)c1cccc(S(=O)(=O)N2CCCc3ccccc32)c1,-,?
Cc1ccc(CN2C(=O)c3ccccc3S(=O)(=O)c3ccc(C(=O)OCC4CCCO4)cc32)cc1 (stereo unspecified),-,-
CCOC(=O)c1ccccc1NC(=O)CCc1nc(-c2ccc(C)cc2)no1,-,-
Cc1ccc(CNC(=O)CN2C(=O)COc3ccc(S(=O)(=O)Nc4ccccc4)cc32)cc1,-,-

# Screening data deposited in PubChem by National Center for Advancing Translational Sciences (NCATS).
